# Measurements taken from PubChem BioAssay (EPA / NIEHS).
# Values joined by “and” are separate entries in the source; they are usually repeats but may differ in a detail not shown here. Equal entries are not always repeated. Some compounds were tested as several samples or in several runs, with calls that do not always agree. Active and inactive are the calls of the source. The calls were made as follows: active = hit-call score of the fitted dose curve at least 0.9, where 1 is the maximum; inactive = score below 0.9.
# Tests used:
# [1] = ATG_DR4_LXR_CIS: Attagene CIS-FACTORIAL HepG2 Assay for human Liver X Receptor (LXR), DR4 submotif (AID 2282929); settings: HepG2 Attagene DR4 cis-reporter, mRNA transcription; AC50: actives raise or lower the signal unless noted; outcome: actives raise or lower the signal unless noted
# Method in brief: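 HepG2 cells transiently transfected with cis-promoter-driven multiplexed reporter units (DR4 element) were dosed for 24 h. Reporter mRNA was quantified by RT-PCR, fluorescent primer extension, HpaI digestion and capillary electrophoresis; bidirectional fitting versus DMSO baseline.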
# [2] = target: Aryl hydrocarbon receptor (Homo sapiens) (UniProt P35869); test: ATG_Ahr_CIS: Attagene CIS-FACTORIAL HepG2 Assay for human Aryl Hydrocarbon Receptor (Ahr) (AID 2282930); settings: HepG2 AhR cis-factorial reporter transcription; actives raise or lower the signal
# Chain of Aryl hydrocarbon receptor (Homo sapiens) (P35869 whole entry, looked up): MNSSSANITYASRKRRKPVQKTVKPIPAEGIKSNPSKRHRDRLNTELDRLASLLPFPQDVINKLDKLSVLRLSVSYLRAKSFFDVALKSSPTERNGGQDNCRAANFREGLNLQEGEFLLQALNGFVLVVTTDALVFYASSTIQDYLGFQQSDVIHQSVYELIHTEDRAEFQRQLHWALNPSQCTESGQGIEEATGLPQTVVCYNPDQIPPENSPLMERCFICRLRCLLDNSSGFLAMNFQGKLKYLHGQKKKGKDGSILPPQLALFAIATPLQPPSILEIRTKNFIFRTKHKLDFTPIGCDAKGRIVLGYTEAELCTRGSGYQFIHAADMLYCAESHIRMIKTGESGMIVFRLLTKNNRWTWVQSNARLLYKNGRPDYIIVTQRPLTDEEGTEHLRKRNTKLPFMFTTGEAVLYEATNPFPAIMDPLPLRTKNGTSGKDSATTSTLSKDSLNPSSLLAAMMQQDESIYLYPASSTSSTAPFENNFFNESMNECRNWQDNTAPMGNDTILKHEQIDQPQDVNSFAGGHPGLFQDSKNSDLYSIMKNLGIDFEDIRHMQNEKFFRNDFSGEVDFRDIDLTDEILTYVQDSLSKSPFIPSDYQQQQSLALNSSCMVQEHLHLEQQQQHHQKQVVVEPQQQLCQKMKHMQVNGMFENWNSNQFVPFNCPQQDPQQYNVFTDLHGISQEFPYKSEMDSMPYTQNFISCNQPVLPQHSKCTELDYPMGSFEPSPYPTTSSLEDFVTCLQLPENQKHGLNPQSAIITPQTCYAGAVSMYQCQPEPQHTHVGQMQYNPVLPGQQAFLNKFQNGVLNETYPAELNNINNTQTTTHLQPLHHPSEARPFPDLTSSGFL
# Method in brief: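 Values derive from bidirectional fitting against DMSO negative control. Underlying signal: cis-element reporter mRNA in transiently transfected HepG2, harvested 24 h post-dose and measured by RT-PCR plus capillary electrophoresis.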
# [3] = ATG_AP_1_CIS: Attagene CIS-FACTORIAL HepG2 Assay for human Activator Protein 1 (AP-1) (AID 2282931); settings: HepG2 Attagene cis-factorial AP-1 reporter mRNA; actives raise or lower the signal
# Method in brief: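 HepG2 cells transiently transfected with cis-element-driven multiplex reporter units; 24 h compound exposure. Reporter mRNA quantified by RT-PCR, FAM-labelled fragments resolved by capillary electrophoresis; bidirectional fit versus DMSO baseline.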
# [4] = ATG_AP_2_CIS: Attagene CIS-FACTORIAL HepG2 Assay for human Activator Protein 2 (AP-2) (AID 2282932); settings: HepG2 AP-2 cis-reporter, Attagene transcription factor profiling; AC50: actives raise or lower the signal unless noted; outcome: actives raise or lower the signal unless noted
# Method in brief: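 HepG2 cells were transiently transfected with multiple cis-promoter reporter transcription units and dosed for 24 h. Reporter mRNA was measured by RT-PCR with capillary electrophoresis fluorescence; bidirectional fits relative to DMSO baseline.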
# [5] = ATG_BRE_CIS: Attagene CIS-FACTORIAL HepG2 Assay for human Bone Morphogenetic Protein (BMP) Response Element (BRE) (AID 2282933); settings: HepG2 BMP response element reporter, Attagene transcription factor profiling; actives raise or lower the signal
# Method in brief: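 Read-out: reporter mRNA induction quantified by RT-PCR and capillary electrophoresis after 24 h chemical exposure of transfected HepG2 cells. Endogenous factor activity on the BMP response element; gain or loss fitted against DMSO baseline.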
# [6] = target: Transcription factor E2F1 (Homo sapiens) (UniProt Q01094); test: ATG_E2F_CIS: Attagene CIS-FACTORIAL HepG2 Assay for human E2F Transcription Factor 1 (AID 2282935); settings: HepG2 Attagene cis-reporter, E2F reporter RNA transcripts; actives raise or lower the signal
# Chain of Transcription factor E2F1 (Homo sapiens) (Q01094 whole entry, looked up): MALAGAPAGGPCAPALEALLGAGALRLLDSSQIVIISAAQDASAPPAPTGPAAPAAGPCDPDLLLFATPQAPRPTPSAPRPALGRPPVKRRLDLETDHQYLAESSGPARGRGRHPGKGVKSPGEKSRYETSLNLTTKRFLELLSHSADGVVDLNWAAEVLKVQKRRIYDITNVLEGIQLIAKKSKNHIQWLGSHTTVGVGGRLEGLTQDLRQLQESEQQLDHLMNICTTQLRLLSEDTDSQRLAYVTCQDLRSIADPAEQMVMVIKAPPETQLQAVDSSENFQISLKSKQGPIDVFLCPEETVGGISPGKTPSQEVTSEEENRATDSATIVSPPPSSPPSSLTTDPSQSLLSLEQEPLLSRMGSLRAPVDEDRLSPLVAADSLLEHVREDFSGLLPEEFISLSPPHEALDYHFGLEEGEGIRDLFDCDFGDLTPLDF
# Method in brief: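 HepG2 cells transiently transfected with multiplexed cis-element reporter units, dosed for 24 h. Reporter mRNA measured by RT-PCR, 6-FAM primer-extension labeling, HpaI digestion and capillary electrophoresis; bidirectional fit versus DMSO baseline.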
# [7] = ATG_E_Box_CIS: Attagene CIS-FACTORIAL HepG2 Assay for human Enhancer Box (E-box) (AID 2282936); settings: HepG2 E-box cis-reporter transcription, actives raise or lower the signal
# Method in brief: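 HepG2 cells transiently transfected with multiplexed cis-element reporter units sensing endogenous transcription factor activity; 24 h compound exposure. Reporter mRNA measured by RT-PCR, 6-FAM primer extension, HpaI digestion and capillary electrophoresis; bidirectional fit versus DMSO.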
# [8] = ATG_M_61_CIS: Attagene CIS-FACTORIAL HepG2 Assay for M61 Transcription Factor (Internal Marker) (AID 2282937); settings: HepG2 Attagene CIS-FACTORIAL M61 internal marker reporter; actives raise or lower the signal
# Method in brief: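 HepG2 cells transiently transfected with cis-element-driven multiple reporter transcription units, dosed for 24 h. Reporter mRNA measured by RT-PCR, 6-FAM primer-extension labelling, HpaI digestion and capillary electrophoresis; bidirectional fit versus DMSO baseline.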
# [9] = ATG_EGR_CIS: Attagene CIS-FACTORIAL HepG2 Assay for human Early Growth Response 1 (EGR1) (AID 2282938); settings: HepG2 Attagene CIS-FACTORIAL EGR reporter mRNA; actives raise or lower the signal
# Method in brief: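 HepG2 cells transiently transfected with cis-promoter-driven multiplexed reporter transcription units; reporter mRNA measured 24 h after compound dosing by RT-PCR, 6-FAM primer extension, HpaI digestion and capillary electrophoresis. Bidirectional fit versus DMSO baseline.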
# [10] = ATG_M_19_CIS: Attagene CIS-FACTORIAL HepG2 Assay for M19 Transcription Factor (Internal Marker) (AID 2282939); settings: HepG2 Attagene CIS-FACTORIAL M19 internal marker reporter; actives raise or lower the signal
# Method in brief: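 Readout: fluorescent reporter-transcript fragments by capillary electrophoresis after RT-PCR. Human HepG2 liver cells carried transfected MRTU constructs reporting endogenous transcription-factor activity; exposure 24 h. Gain or loss of signal fitted relative to DMSO.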
# [11] = ATG_ERE_CIS: Attagene CIS-FACTORIAL HepG2 Assay for Estrogen Response Element (ERE) (AID 2282940); settings: HepG2 ERE cis-reporter, Attagene RNA transcript; actives raise or lower the signal
# Method in brief: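 Readout: reporter mRNA induction by RT-PCR, FAM-labelled primer extension, HpaI digestion and capillary electrophoresis, 24 h after dosing transfected HepG2 cells. Endogenous transcription factors act on cis-element-regulated reporters. Gain or loss fitted against DMSO.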
# [12] = ATG_Ets_CIS: Attagene CIS-FACTORIAL HepG2 Assay for human Erythroblast Transformation Specific (ETS) (AID 2282941); settings: HepG2 ETS cis-reporter transcription; AC50: actives raise or lower the signal unless noted; outcome: actives raise or lower the signal unless noted
# Method in brief: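 HepG2 cells transiently transfected with cis-promoter reporter transcription units were dosed for 24 h; reporter mRNA was measured by RT-PCR, 6-FAM primer extension, HpaI digestion and capillary electrophoresis, with bidirectional fitting against DMSO baseline.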
# [13] = target: Hepatocyte nuclear factor 3-beta (Homo sapiens) (UniProt Q9Y261); test: ATG_FoxA2_CIS: Attagene CIS-FACTORIAL HepG2 Assay for human Forkhead box A2 (FOXA2) (AID 2282942); settings: HepG2 cis-reporter transcription factor activity, 24 h; actives raise or lower the signal
# Chain of Hepatocyte nuclear factor 3-beta (Homo sapiens) (Q9Y261 whole entry, looked up): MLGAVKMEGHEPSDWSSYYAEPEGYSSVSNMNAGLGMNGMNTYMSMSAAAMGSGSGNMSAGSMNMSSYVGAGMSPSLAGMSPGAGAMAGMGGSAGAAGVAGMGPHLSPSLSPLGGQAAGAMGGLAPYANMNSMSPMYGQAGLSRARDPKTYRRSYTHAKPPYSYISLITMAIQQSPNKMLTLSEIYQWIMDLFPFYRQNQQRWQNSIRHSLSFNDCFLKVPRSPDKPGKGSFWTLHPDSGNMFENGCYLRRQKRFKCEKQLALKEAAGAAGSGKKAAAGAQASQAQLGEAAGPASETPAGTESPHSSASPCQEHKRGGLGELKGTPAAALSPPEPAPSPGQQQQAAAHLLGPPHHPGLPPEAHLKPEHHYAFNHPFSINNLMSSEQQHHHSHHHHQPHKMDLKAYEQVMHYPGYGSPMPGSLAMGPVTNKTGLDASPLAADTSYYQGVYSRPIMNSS
# Method in brief: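 HepG2 cells transiently transfected with multiple cis-regulated reporter transcription units, dosed for 24 h. Reporter mRNA measured by RT-PCR, 6-FAM labelling, HpaI digestion and capillary electrophoresis; bidirectional fitting against DMSO baseline.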
# [14] = ATG_FoxO_CIS: Attagene CIS-FACTORIAL HepG2 Assay for human Forkhead box O (FoxO) (AID 2282943); settings: HepG2 Attagene cis-reporter, FoxO element, mRNA; actives raise or lower the signal
# Method in brief: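 Values reflect reporter mRNA induction or loss in HepG2 cells 24 h post-dosing, fitted bidirectionally with DMSO as negative control and baseline. Detection used RT-PCR and fluorescence capillary electrophoresis.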
# [15] = ATG_GATA_CIS: Attagene CIS-FACTORIAL HepG2 Assay for human GATA Binding Protein (AID 2282944); settings: HepG2 GATA cis-element reporter, Attagene multiplex mRNA; actives raise or lower the signal
# Method in brief: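 Read-out: fluorescent reporter mRNA fragments resolved by capillary electrophoresis after RT-PCR. Human liver HepG2 cells carried transiently transfected cis-regulated reporter constructs; chemicals incubated 24 h; gain or loss of signal fitted relative to DMSO.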
# [16] = ATG_GLI_CIS: Attagene CIS-FACTORIAL HepG2 Assay for human Zinc Finger Protein GLI1 (AID 2282945); settings: HepG2, Attagene cis-factorial reporter mRNA, GLI element; actives raise or lower the signal
# Method in brief: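 HepG2 cells transiently transfected with cis-promoter multiplexed reporter units report endogenous transcription factor activity. After 24 h chemical exposure, reporter mRNA was quantified by RT-PCR, 6-FAM labelling, HpaI digestion and capillary electrophoresis, with bidirectional fitting against DMSO.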
# [17] = target: Bile acid receptor (Homo sapiens) (UniProt Q96RI1); test: ATG_IR1_CIS: Attagene CIS-FACTORIAL HepG2 Assay for human Nuclear Receptor Subfamily 1 Group H Member 4 (NR1H4), IR1 submotif (AID 2282946); settings: IR1 reporter transcription, actives raise or lower the signal
# Chain of Bile acid receptor (Homo sapiens) (Q96RI1 whole entry, looked up): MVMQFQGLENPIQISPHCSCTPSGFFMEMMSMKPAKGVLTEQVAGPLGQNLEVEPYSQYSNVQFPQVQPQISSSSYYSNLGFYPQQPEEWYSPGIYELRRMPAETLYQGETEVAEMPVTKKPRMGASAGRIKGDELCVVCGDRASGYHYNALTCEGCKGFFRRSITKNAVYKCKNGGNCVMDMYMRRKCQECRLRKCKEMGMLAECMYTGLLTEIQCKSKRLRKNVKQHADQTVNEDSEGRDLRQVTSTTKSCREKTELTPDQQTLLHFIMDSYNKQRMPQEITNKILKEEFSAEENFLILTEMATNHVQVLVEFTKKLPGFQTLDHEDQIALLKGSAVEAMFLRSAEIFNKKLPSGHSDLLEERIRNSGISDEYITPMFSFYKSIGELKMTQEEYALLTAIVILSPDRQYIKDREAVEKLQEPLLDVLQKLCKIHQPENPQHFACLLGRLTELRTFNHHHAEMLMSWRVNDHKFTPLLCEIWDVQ
# Method in brief: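 Transient MRTU transfection, HepG2; 24 h dosing; RNA → RT-PCR → 6-FAM primer extension → HpaI digest → capillary electrophoresis fluorescence. Gain/loss of signal fitted relative to DMSO.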
# [18] = ATG_GRE_CIS: Attagene CIS-FACTORIAL HepG2 Assay for human Glucocorticoid Response Elements (GRE) (AID 2282947); settings: HepG2 GRE cis-reporter, Attagene multiplex mRNA; AC50: actives raise or lower the signal unless noted; outcome: actives raise or lower the signal unless noted
# Method in brief: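 HepG2 cells transiently transfected with multiple cis-promoter reporter units measure endogenous TF activity; 24 h compound exposure. Reporter mRNA quantified by RT-PCR, FAM labelling, HpaI digestion and capillary electrophoresis; bidirectional fit vs DMSO baseline.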
# [19] = ATG_ISRE_CIS: Attagene CIS-FACTORIAL HepG2 Assay for human Interferon Regulatory Factor 1 (IRF1) binding to an Interferon-Stimulated Response Element (ISRE) (AID 2282948); settings: HepG2 ISRE cis-reporter (Attagene), mRNA transcription readout; actives raise or lower the signal
# Method in brief: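 HepG2 cells transiently transfected with multiplexed cis-promoter reporter units; after 24 h compound exposure, reporter mRNA quantified by RT-PCR, FAM labelling, HpaI digestion and capillary electrophoresis. Bidirectional fit versus DMSO baseline.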
# [20] = target: Retinoic acid receptor alpha (Homo sapiens) (UniProt P10276); test: ATG_DR5_RAR_CIS: Attagene CIS-FACTORIAL HepG2 Assay for human Retinoic Acid Receptor Alpha (RARE), DR5 submotif (AID 2282934); settings: HepG2 Attagene cis-factorial RARE DR5 reporter, mRNA; actives raise or lower the signal
# Chain of Retinoic acid receptor alpha (Homo sapiens) (P10276 whole entry, looked up): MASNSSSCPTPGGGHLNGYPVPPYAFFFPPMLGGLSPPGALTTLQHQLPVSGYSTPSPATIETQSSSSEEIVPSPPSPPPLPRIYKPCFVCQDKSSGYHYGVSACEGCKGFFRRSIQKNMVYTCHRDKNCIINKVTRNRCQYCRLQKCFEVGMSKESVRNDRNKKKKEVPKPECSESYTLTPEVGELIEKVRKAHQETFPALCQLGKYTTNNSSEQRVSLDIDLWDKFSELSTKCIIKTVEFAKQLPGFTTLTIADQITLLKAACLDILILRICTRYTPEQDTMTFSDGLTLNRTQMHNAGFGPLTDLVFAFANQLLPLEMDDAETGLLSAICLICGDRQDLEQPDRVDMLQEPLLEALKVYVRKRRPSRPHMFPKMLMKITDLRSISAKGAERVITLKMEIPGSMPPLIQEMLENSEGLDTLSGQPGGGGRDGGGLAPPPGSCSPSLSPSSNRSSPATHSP
# Method in brief: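 Endpoint fitted in both directions relative to DMSO as negative control. It reflects DR5 cis-element reporter mRNA induction in transiently transfected HepG2 cells, measured 24 h after dosing through RT-PCR and fluorescent capillary electrophoresis.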
smiles,measurement,setting,value
C=CC(=C)CC/C=C(\C)CCC=C(C)C,outcome,[1],inactive
same,outcome,[2],inactive
same,outcome,[3],inactive
same,outcome,[4],inactive
same,outcome,[5],inactive
same,outcome,[6],inactive
same,outcome,[7],inactive
same,outcome,[8],inactive
same,outcome,[9],inactive
same,outcome,[10],inactive
same,outcome,[11],inactive
same,outcome,[12],inactive
same,outcome,[13],inactive
same,outcome,[14],inactive
same,outcome,[15],inactive
same,outcome,[16],inactive
same,outcome,[17],inactive
same,outcome,[18],inactive
same,outcome,[19],inactive
Oc1cccc2c(O)cccc12,outcome,[1],inactive
same,AC50,[2],578 nM (active)
same,outcome,[3],inactive
same,outcome,[5],inactive
same,outcome,[20],inactive
same,outcome,[6],inactive
same,AC50,[7],27.3 µM (active)
same,outcome,[8],inactive
same,outcome,[10],inactive
same,AC50,[11],12.3 µM (active)
same,outcome,[12],inactive
same,AC50,[13],0.0859 µM (active)
same,outcome,[14],inactive
same,outcome,[16],inactive
same,outcome,[17],inactive
same,outcome,[18],inactive
same,outcome,[19],inactive
O=C1OC2(c3ccccc31)c1cc(I)c(O)c(I)c1Oc1c2cc(I)c(O)c1I,outcome,[1],inactive
same,AC50,[2],15.4 µM (active) and 27.3 µM (active) and 27.9 µM (active)
same,outcome,[3],inactive
same,AC50,[5],88.1 µM (active) and 82.7 µM (active)
same,outcome,[5],inactive
same,outcome,[20],inactive
same,outcome,[6],inactive
same,AC50,[7],34.6 µM (active)
same,outcome,[7],inactive
same,outcome,[8],inactive
same,AC50,[9],36.1 µM (active) and 29.8 µM (active)
same,outcome,[9],inactive
same,outcome,[10],inactive
same,AC50,[13],29.9 µM (active)
same,outcome,[13],inactive
same,outcome,[14],inactive
same,outcome,[15],inactive
same,outcome,[16],inactive
same,outcome,[19],inactive
Oc1c(Cl)ccc(Cl)c1Cl,outcome,[1],inactive
same,AC50,[2],68300 nM (active)
same,outcome,[3],inactive
same,outcome,[4],inactive
same,outcome,[5],inactive
same,outcome,[20],inactive
same,outcome,[6],inactive
same,outcome,[7],inactive
same,outcome,[8],inactive
same,outcome,[10],inactive
same,outcome,[11],inactive
same,outcome,[12],inactive
same,outcome,[13],inactive
same,outcome,[14],inactive
same,outcome,[15],inactive
same,outcome,[17],inactive
same,outcome,[18],inactive
same,outcome,[19],inactive
CCOC=O,outcome,[1],inactive
same,outcome,[2],inactive
same,outcome,[3],inactive
same,outcome,[4],inactive
same,outcome,[5],inactive
same,outcome,[20],inactive
same,outcome,[6],inactive
same,outcome,[7],inactive
same,outcome,[8],inactive
same,outcome,[10],inactive
same,AC50,[11],59.3 µM (active)
same,outcome,[12],inactive
same,outcome,[13],inactive
same,outcome,[14],inactive
same,outcome,[15],inactive
same,outcome,[16],inactive
same,outcome,[17],inactive
same,outcome,[18],inactive
same,outcome,[19],inactive
